In PubChem BioAssay (Tox21):
Unmarked numbers belong to inactive results. Inconclusive results are not listed. Entries that show only a call come without a potency. Calls of active or inactive are those of the source. Unless noted, calls follow the shape of the dose curve; as a rule, active = well fitted curve in the direction sought with a large enough effect in the repeat runs; inconclusive = weak or mixed curves; inactive = no such curve, though single readings can be large; an effect the other way counts as inactive or inconclusive.

Assays:
[1] = qHTS assay for small molecule agonists of the p53 signaling pathway (AID 651631; calls by dose curve; also: nearly all actives have a fitted effect of over 15% in size; also: potency is read from the fitted curve at half-maximal effect)
Procedure, shortened: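 HCT-116 cells carrying a beta-lactamase reporter under p53 response elements were dosed with compound for 16 h at 37 °C. LiveBLAzer B/G FRET substrate was then added for 2 h at room temperature, and fluorescence intensity was read to detect pathway agonism.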

[2] = qHTS assay for small molecules that induce genotoxicity in human embryonic kidney cells expressing luciferase-tagged ATAD5 (AID 651632); also: nearly all actives have a fitted effect of over 15% in size
Procedure, shortened: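 Cells were seeded at 2,000 per well, dosed with compound, and incubated 16 hr at 37C in 5% CO2. Luciferase activity was then quantified after a 30 min room-temperature incubation with Amplite.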

[3] = qHTS assay for small molecule agonists of the p53 signaling pathway - cell viability (AID 651633; calls by dose curve;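 also: p53RE-bla HCT reporter cells with a stable beta-lactamase p53 reporter; nearly all actives have a fitted effect of over 30% in size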)
Procedure, shortened: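 Viability counter-read: CellTiter-Glo luminescence (30 min, room temperature) in the same p53RE-bla plates. These plates had been exposed to compounds for 16 h at 37 C.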

[4] = qHTS assay for small molecule disruptors of the mitochondrial membrane potential - cell viability (AID 720634; calls by dose curve; also: nearly all actives have a fitted effect of over 20% in size; also: potency is read from the fitted curve at half-maximal effect)
Procedure, shortened: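 Cytotoxicity was measured by ATP quantitation in HepG2 wells that had first been treated with compound for 1 hr and stained with m-MPI dye; CellTiter-Glo incubation was 30 min at room temperature.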

[5] = qHTS assay for small molecule disruptors of the mitochondrial membrane potential (AID 720635); also: potency is read from the fitted curve at half-maximal effect
Procedure, shortened: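 Mitochondrial membrane potential tracked with Mito-MPS dye, red aggregates (ex 540/em 590 nm) against green monomers (ex 490/em 535 nm). Compound treatment 1 hr at 37C, dye 30 min in HepG2.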

[6] = qHTS assay to test for compound auto fluorescence at 590 nm (red) in HepG2 cells (AID 720674)
Procedure, shortened: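 Red autofluorescence (Ex/Em 540/590 nm, Rose Bengal sodium equivalents) was measured in HepG2 cells, 2,000 per well in MEM plus 10% FBS, plated overnight at 37 C. Readings were taken 1 hr after adding 23 nL compound or DMSO, at 37 C and 5% CO2.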

[7] = qHTS assay to test for compound auto fluorescence at 535 nm (green) in HepG2 cells (AID 720675)
[8] = qHTS assay to test for compound auto fluorescence at 460 nm (blue) in HEK293 cells (AID 720678); also: potency is read from the fitted curve at half-maximal effect
Procedure, shortened: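 Measured: blue fluorescence (Ex 405/Em 460 nm) of compound-treated HEK293 cells, incubated overnight at 37C with 5% CO2 and scaled to triamterene equivalents.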

[9] = qHTS assay to test for compound auto fluorescence at 590 nm (red) in HEK293 cells (AID 720679)
Procedure, shortened: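 Using HEK293 cells at 2,000 per well, the screen added 23 nL of each compound after cell attachment and incubated overnight (37C, 5% CO2). The plate reader then captured red-label fluorescence, Ex/Em 540/590nm.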

[10] = qHTS assay to test for compound auto fluorescence at 460 nm (blue) in HEK293 cell free culture (AID 720681); also: potency is read from the fitted curve at half-maximal effect
Procedure, shortened: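 Blue fluorescence (Ex 405/Em 460 nm, triamterene-equivalent) was read immediately after pin transfer of compound or DMSO into medium (DMEM, 10% FBS) without cells.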

[11] = qHTS assay to test for compound auto fluorescence at 535 nm (green) in HEK293 cell free culture (AID 720682)
Procedure, shortened: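 Green-label autofluorescence (485 nm excitation, 535 nm emission) measured on compound added to cell-free culture medium (DMEM, 10% FBS). Output is expressed relative to fluorescein.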

[12] = qHTS assay to test for compound auto fluorescence at 590 nm (red) in HEK293 cell free culture (AID 720683)
Procedure, shortened: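 Red-channel autofluorescence of compounds in culture medium (DMEM, 10% FBS), no cells, measured at 540/590 nm. Rose Bengal sodium is the reference fluorophore for equivalence.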

[13] = qHTS assay to test for compound auto fluorescence at 590 nm (red) in HepG2 cell free culture (AID 720684)
Procedure, shortened: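 Cell-free; medium MEM + 10% FBS; compound or DMSO added by pintool; read Ex 540/Em 590 nm; Rose Bengal sodium as red reference fluorophore.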

[14] = qHTS assay to test for compound auto fluorescence at 460 nm (blue) in HepG2 cell free culture (AID 720685); also: potency is read from the fitted curve at half-maximal effect
Procedure, shortened: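 Cell-free plates of MEM plus 10% FBS received 23 nL compound or DMSO vehicle; blue-channel (405/460 nm) intensity scored against triamterene as reference fluorophore.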

[15] = qHTS assay to test for compound auto fluorescence at 535 nm (green) in HepG2 cell free culture (AID 720686)
[16] = qHTS assay to test for compound auto fluorescence at 460 nm (blue) in HepG2 cells (AID 720687); also: potency is read from the fitted curve at half-maximal effect
Procedure, shortened: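 Blue-channel autofluorescence (Ex/Em 405/460 nm, triamterene-equivalent) was measured after 1 hr compound exposure at 37 C, 5% CO2. Cells were HepG2, plated overnight at 37 C in MEM plus 10% FBS.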

[17] = target: Glucocorticoid receptor (Homo sapiens) (UniProt P04150); test: qHTS assay to identify small molecule agonists of the glucocorticoid receptor (GR) signaling pathway (AID 720691; active = well fitted activation curve with a large enough effect in the signal ratio in the repeat runs, not every such curve was filed as active; the % refers to the signal ratio; also: potency is read from the fitted curve at half-maximal effect); conditions: GR-bla HeLa, beta-lactamase reporter ratio, 18 h; activation: at 62.4 µM (top of the series)
Procedure, shortened: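 Steps: seed GR-bla HeLa cells, incubate 4 h at 37 C/5% CO2; pin-transfer DMSO-dissolved compounds; incubate 18 h at 37 C; add LiveBLAzer B/G FRET substrate; after 2 h at room temperature, measure fluorescence.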

[18] = target: Glucocorticoid receptor (Homo sapiens) (UniProt P04150); test: qHTS assay to identify small molecule antagonists of the glucocorticoid receptor (GR) signaling pathway (AID 720692; active = well fitted inhibition curve with a large enough effect in the signal ratio in the repeat runs, not every such curve was filed as active; the % refers to the signal ratio; also: potency is read from the fitted curve at half-maximal effect)
Procedure, shortened: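 Antagonism was scored as loss of dexamethasone-driven (5 nM final) reporter signal in HeLa cells bearing a glucocorticoid response element–beta-lactamase construct, after 18 h compound exposure at 37 C and 2 h FRET substrate loading.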

[19] = qHTS assay for small molecules that induce genotoxicity in human embryonic kidney cells expressing luciferase-tagged ATAD5 - cell viability (AID 651634; calls by dose curve; also: nearly all actives have a fitted effect of over 25% in size)
Procedure, shortened: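 Cells (HEK293T, luciferase-tagged ATAD5) are seeded at 2,000 per well, dosed with compound or DMSO vehicle, and incubated 15.5 hr at 37C and 5% CO2. CellTiter-Fluor is added for 30 min before fluorescence is measured.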

[20] = qHTS assay to test for compound auto fluorescence at 535 nm (green) in HEK293 cells (AID 720680)
Tags tell the direction and shape of the fitted curve or compound fluorescence and quenching.

Chain of Glucocorticoid receptor (Homo sapiens) (P04150 whole entry, looked up): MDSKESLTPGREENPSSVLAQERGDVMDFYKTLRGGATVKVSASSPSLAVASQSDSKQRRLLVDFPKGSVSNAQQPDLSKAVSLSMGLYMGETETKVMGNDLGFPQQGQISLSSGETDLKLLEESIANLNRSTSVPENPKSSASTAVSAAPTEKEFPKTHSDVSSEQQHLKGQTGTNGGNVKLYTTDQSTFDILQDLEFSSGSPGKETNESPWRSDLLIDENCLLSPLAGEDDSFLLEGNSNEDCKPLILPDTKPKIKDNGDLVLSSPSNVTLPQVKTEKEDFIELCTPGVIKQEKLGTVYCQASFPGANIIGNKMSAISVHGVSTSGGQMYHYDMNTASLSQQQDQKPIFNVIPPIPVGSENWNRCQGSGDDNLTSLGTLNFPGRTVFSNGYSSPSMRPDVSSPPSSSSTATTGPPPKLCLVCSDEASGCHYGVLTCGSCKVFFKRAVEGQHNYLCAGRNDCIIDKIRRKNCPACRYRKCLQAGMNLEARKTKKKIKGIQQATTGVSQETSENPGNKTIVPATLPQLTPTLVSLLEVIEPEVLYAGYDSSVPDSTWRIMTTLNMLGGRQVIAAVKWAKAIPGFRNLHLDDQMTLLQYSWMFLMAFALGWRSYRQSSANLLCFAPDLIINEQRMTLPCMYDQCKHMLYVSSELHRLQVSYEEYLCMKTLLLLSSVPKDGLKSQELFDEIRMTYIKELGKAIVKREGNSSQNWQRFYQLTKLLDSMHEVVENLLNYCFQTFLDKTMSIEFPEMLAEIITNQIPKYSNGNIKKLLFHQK

COc1ccc2c3c1O[C@H]1[C@H](O)CC[C@H]4[C@@H](C2)N(C)CC[C@@]341
Potency [1]: inactive
Potency [2]: inactive
Potency [3]: inactive
Potency [4]: inactive
Potency [5]: inactive
outcome [6]: inactive
Potency [7]: inactive
Potency [8]: inactive
outcome [9]: inactive
Potency [10]: inactive
outcome [11]: inactive
outcome [12]: inactive
outcome [13]: inactive
Potency [14]: inactive
Potency [15]: inactive
Potency [16]: inactive
Potency [17]: inactive
Potency [18]: inactive

CN1[C@@H]2CC[C@H]1CC(O)C2 (stereo partly drawn)
Potency [1]: inactive
Potency [2]: inactive
Potency [19]: inactive
Potency [4]: inactive
outcome [6]: inactive
Potency [7]: inactive
Potency [8]: inactive
outcome [9]: inactive
outcome [20]: inactive
Potency [10]: inactive
outcome [13]: inactive
Potency [14]: inactive
Potency [15]: inactive
Potency [16]: inactive

N#Cc1c[nH]cc1-c1cccc2c1OC(F)(F)O2
Potency [1]: 8.63 µM (active)
Potency [2]: inactive
Potency [19]: inactive
Potency [4]: 5.45 µM (active)
Potency [5]: 2.17 µM (active)
Potency [7]: inactive
Potency [8]: inactive
outcome [9]: inactive
outcome [20]: inactive
Potency [10]: inactive
outcome [11]: inactive
outcome [12]: inactive
outcome [13]: inactive
Potency [14]: inactive
Potency [16]: inactive
Potency [18]: 9.77 µM (active)

CCOP(=S)(OCC)Oc1cc(C)nc(N(CC)CC)n1
Potency [1]: inactive
Potency [2]: inactive
Potency [5]: 48.6 µM (active)
outcome [6]: inactive
Potency [7]: inactive
Potency [8]: inactive
outcome [9]: inactive
outcome [20]: inactive
Potency [10]: inactive
outcome [11]: inactive
outcome [12]: inactive
outcome [13]: inactive
Potency [14]: inactive
Potency [15]: inactive
Potency [16]: inactive
Potency [17]: inactive

CCOC(=O)CCN(SN(C)C(=O)Oc1cccc2c1OC(C)(C)C2)C(C)C
Potency [1]: inactive
Potency [2]: inactive
Potency [3]: inactive
Potency [19]: inactive
outcome [6]: inactive
Potency [7]: inactive
Potency [8]: inactive
outcome [9]: inactive
outcome [20]: inactive
Potency [10]: inactive
outcome [11]: inactive
outcome [12]: inactive
outcome [13]: inactive
Potency [14]: inactive
Potency [15]: inactive
Potency [16]: inactive
Potency [17]: inactive
Potency [18]: inactive

CSC1=N[C@@](C)(c2ccccc2)C(=O)N1Nc1ccccc1
Potency [1]: inactive
Potency [2]: inactive
Potency [19]: inactive
outcome [6]: inactive
Potency [7]: inactive
Potency [8]: inactive
outcome [9]: inactive
outcome [20]: inactive
Potency [10]: inactive
outcome [12]: inactive
outcome [13]: inactive
Potency [15]: inactive
Potency [16]: inactive
Potency [17]: inactive

CN=C=O
Potency [1]: inactive
Potency [3]: inactive
Potency [19]: inactive
Potency [4]: inactive
outcome [6]: inactive
Potency [7]: inactive
Potency [8]: inactive
outcome [9]: inactive
outcome [20]: inactive
Potency [10]: inactive
outcome [12]: inactive
outcome [13]: inactive
Potency [14]: inactive
Potency [15]: inactive
Potency [16]: inactive

CCN(CC)CCN1C(=O)CN=C(c2ccccc2F)c2cc(Cl)ccc21
Potency [1]: inactive
Potency [2]: inactive
Potency [3]: inactive
Potency [4]: inactive
Potency [7]: inactive
Potency [8]: inactive
outcome [9]: inactive
outcome [20]: inactive
Potency [10]: inactive
outcome [11]: inactive
outcome [12]: inactive
outcome [13]: inactive
Potency [14]: inactive
Potency [15]: inactive
Potency [16]: inactive
Potency [17]: inactive
Potency [18]: inactive

COc1nc(C)nc(NC(=O)NS(=O)(=O)c2ccccc2Cl)n1
Potency [1]: inactive
Potency [2]: inactive
Potency [19]: inactive
Potency [4]: inactive
Potency [5]: inactive
outcome [6]: inactive
Potency [7]: inactive
Potency [8]: inactive
outcome [9]: inactive
outcome [20]: inactive
Potency [10]: inactive
outcome [11]: inactive
outcome [12]: inactive
outcome [13]: inactive
Potency [14]: inactive
Potency [15]: inactive
Potency [16]: inactive
Potency [17]: inactive
Potency [18]: inactive

CN1CCc2cc3c(cc2C1O)OCO3 (stereo not drawn)
Potency [1]: 61.5 µM (active)
Potency [2]: inactive
Potency [4]: inactive
outcome [6]: inactive
Potency [7]: inactive
Potency [8]: 35.5 µM [fluorescent] (active)
outcome [9]: inactive
outcome [20]: inactive
Potency [10]: 39.8 µM (active)
outcome [11]: inactive
outcome [12]: inactive
outcome [13]: inactive
Potency [14]: 39.8 µM [fluorescent] (active)
Potency [16]: 39.8 µM [fluorescent] (active)

CCN(CC)Cc1nccn1-c1ccc([N+](=O)[O-])cc1C(=O)c1ccccc1Cl
Potency [1]: inactive
Potency [2]: inactive
Potency [19]: inactive
Potency [4]: inactive
Potency [7]: inactive
Potency [8]: inactive
outcome [9]: inactive
outcome [20]: inactive
Potency [10]: inactive
outcome [11]: inactive
outcome [12]: inactive
outcome [13]: inactive
Potency [16]: inactive
Potency [17]: inactive
Potency [18]: inactive

Cc1cc(C2CC2)nc(Nc2ccccc2)n1
Potency [1]: inactive
Potency [2]: inactive
Potency [3]: inactive
outcome [6]: inactive
Potency [7]: inactive
Potency [8]: inactive
outcome [9]: inactive
outcome [20]: inactive
Potency [10]: inactive
outcome [12]: inactive
outcome [13]: inactive
Potency [14]: inactive
Potency [15]: inactive
Potency [16]: inactive

CCOP(=S)(NC(C)C)Oc1ccccc1C(=O)OC(C)C (stereo not drawn)
Potency [1]: inactive
Potency [2]: inactive
Potency [3]: inactive
Potency [19]: inactive
Potency [5]: 27.3 µM (active)
Potency [7]: inactive
Potency [8]: inactive
outcome [9]: inactive
outcome [20]: inactive
Potency [10]: inactive
outcome [11]: inactive
outcome [12]: inactive
outcome [13]: inactive
Potency [15]: inactive
Potency [16]: inactive
Potency [17]: inactive

CCOP(=O)(OCC)Oc1cc(C)nc(C(C)C)n1
Potency [1]: inactive
Potency [2]: inactive
Potency [3]: inactive
Potency [4]: inactive
Potency [5]: inactive
outcome [6]: inactive
Potency [7]: inactive
Potency [8]: inactive
outcome [9]: inactive
outcome [20]: inactive
Potency [10]: inactive
outcome [11]: inactive
outcome [12]: inactive
outcome [13]: inactive
Potency [15]: inactive
Potency [16]: inactive
Potency [17]: inactive

c1ccc2c(c1)cc1ccc3cccc4ccc2c1c34
Potency [1]: 3.5 µM (active)
Potency [2]: inactive
Potency [3]: inactive
Potency [19]: inactive
outcome [6]: inactive
Potency [7]: inactive
outcome [9]: inactive
Potency [10]: inactive
outcome [11]: inactive
outcome [12]: inactive
outcome [13]: inactive
Potency [15]: inactive
Potency [17]: 25 µM [fluorescent] (active)

[O]=[Cr][O][Cr]=[O]
Potency [1]: inactive
Potency [2]: inactive
Potency [3]: inactive
Potency [19]: inactive
outcome [6]: inactive
Potency [7]: inactive
Potency [8]: inactive
outcome [9]: inactive
outcome [20]: inactive
Potency [10]: inactive
outcome [11]: inactive
outcome [12]: inactive
outcome [13]: inactive
Potency [15]: inactive
Potency [16]: inactive
Potency [17]: inactive
Potency [18]: inactive
